For 153 variants, enrichment ratio results are on record in a collection of fitness landscapes (doi:10.1126/science.1257360).

In all, about 140,000 sequences were measured (“enrichment ratio after two sorts for PhoP signalling”: median about 0, highest 2% from about 11 on). The entries come from a sample that favours the highest values as a whole. Where only a bound is given, the exact number is not on record here.

B1: PhoQ; a variant is named by its letters at X, in order, P23837 (parent)
chain: MKKLLRLFFPLSLRVRFLLATAAVVLVLSLAYGMVALIGYSVSFDKTTFRLLRGESNLFYTLAKWENNKLHVELPENIDKQSPTMTLIYDENGQLLWAQRDVPWLMKMIQPDWLKSNGFHEIEADVNDTSLLLSGDHSIQQQLQEVREDDDDAEMTHSVAVNVYPATSRMPKLTIVVVDTIPVELKSSYMVWSWFIYVLSANLLLVIPLLWVAAWWSLRPIEALAKEVRELEEHNRELLNPATTRELTSLVRNLNRLLKSERERYDKYRTTLTDLTHSLKTPLXXLQXXLRSLRSEKMSVSDAEPVMLEQISRISQQIGYYLHRASMRGGTLLSRELHPVAPLLDNLTSALNKVYQRKGVNISLDISPEISFVGEQNDFVEVMGNVLDNACKYCLEFVEISARQTDEHLYIVVEDDGPGIPLSKREVIFDRGQRVDTLRPGQGVGLAVAREITEQYEGKIVAGESMLGGARMEVIFGRQHSAPKDE

The assay covers variants of B1. As to the kind of experiment: enrichment ratio after two sorts for PhoP signalling (ratio (wild type AVST 3.29)); higher = more functional. To be noted: with PhoP (E. coli).
As for KVFQ, the enrichment ratio was ≤ 0.25.
On to TFVR, for which the enrichment ratio was ≤ 0.25.
For QGQK the value was ≤ 0.25; for PHIC, ≤ 0.25.
On to NSGR, for which the enrichment ratio is ≤ 0.25.
To SWSS belongs ≤ 0.25; to AQVW, ≤ 0.25; to THPY, ≤ 0.25.
For TAMF the value was 19.6; for TAVK, ≤ 0.25; for TAAF, 18.4.
For KAAF the value was ≤ 0.25; for IAMF, ≤ 0.25; for TAWV, 12.8.
On to NAAF, for which the enrichment ratio was ≤ 0.25.
Turning to TAWI, the enrichment ratio was found to be 10.7.
For YAMF, the enrichment ratio was ≤ 0.25.
DPRG: the enrichment ratio was ≤ 0.25.
Turning to GCCQ, the enrichment ratio is 8.03.
On to NNVY, for which the enrichment ratio is ≤ 0.25.
In the case of MPPF, the enrichment ratio was ≤ 0.25.
As for QTGS, the enrichment ratio was determined as 0.628.
For SDDV the value was 0.265; for WLTS, ≤ 0.25; for AVTG, 11.3.
To AVMG belongs 2.13; to AVCA, 6.97.
As for AVSI, the enrichment ratio was 13.1.
For AVVG the value was 11.2; for AVDH, ≤ 0.25; for HSNG, ≤ 0.25.
For ERPM, the enrichment ratio was ≤ 0.25.
With QHPH, the enrichment ratio was ≤ 0.25.
To LVHC belongs 15.
In the case of QVDN, the enrichment ratio was 11.3.
As to FVDN, the enrichment ratio was ≤ 0.25.
For QLNM the value was ≤ 0.25; for TVDY, ≤ 0.25.
For QLWM the value was 12.6; for LNHC, ≤ 0.25; for QLCK, ≤ 0.25.
For QVDY the value was 11.3; for QLDN, ≤ 0.25.
Consider LPHC, for which the enrichment ratio was ≤ 0.25.
For QVDS, the enrichment ratio was 1.54.
To LLFG belongs ≤ 0.25.
For YKSC the value was ≤ 0.25.
As to GCVC, the enrichment ratio was ≤ 0.25.
For HYNH the value was ≤ 0.25; for QPWG, ≤ 0.25; for QADY, 11.7.
On to QADS, for which the enrichment ratio was determined as 3.89.
As for QSWG, the enrichment ratio turned out to be 18.
On to QSDS, for which the enrichment ratio came to 20.8.
To KSDH belongs ≤ 0.25.
For QRWG the value was ≤ 0.25; for QEDH, ≤ 0.25.
To QSDH belongs 18.9; to QSDA, 7.1.
Consider KADY, for which the enrichment ratio is ≤ 0.25.
As for QSDK, the enrichment ratio was ≤ 0.25.
To QIRT belongs ≤ 0.25.
Consider QYHW, for which the enrichment ratio is ≤ 0.25.
As for CPHF, the enrichment ratio was ≤ 0.25.
For NKSG the value was ≤ 0.25.
To VAGL belongs 1.62; to RRLA, ≤ 0.25; to QSHV, 11.3.
For QSAM the value was 14.5; for KSHI, ≤ 0.25.
With QAAM, the enrichment ratio was ≤ 0.25.
To QSGV belongs 3.83; to QEAM, ≤ 0.25.
For QSDI the value was 14.8.
For KNHV the value was ≤ 0.25; for QPDI, ≤ 0.25; for KSDI, ≤ 0.25.
Turning to QSHI, the enrichment ratio is 15.9.
For QSHF the value was 9.45; for SNHK, ≤ 0.25.
For ELHR, the enrichment ratio was ≤ 0.25.
As to RESM, the enrichment ratio was ≤ 0.25.
Regarding NKRK, the enrichment ratio was ≤ 0.25.
For MWRP the value was ≤ 0.25; for GFQI, ≤ 0.25; for NFAP, ≤ 0.25.
Take QRWA: the enrichment ratio is ≤ 0.25.
To QSGD belongs ≤ 0.25.
To QSRM belongs ≤ 0.25; to QSWA, 14.9.
To QSGM belongs 21.6.
Regarding QSWI, the enrichment ratio amounted to 21.7.
Turning to QPWA, the enrichment ratio is ≤ 0.25.
To QSCK belongs ≤ 0.25; to QSLA, ≤ 0.25.
QSTH: the enrichment ratio is ≤ 0.25.
For QSWM, the enrichment ratio worked out at 11.9.
Consider QSPM, for which the enrichment ratio is ≤ 0.25.
WMFH: the enrichment ratio was ≤ 0.25.
For the variant WHID, the enrichment ratio was ≤ 0.25.
Take WSCR: the enrichment ratio is ≤ 0.25.
Take TVMI: the enrichment ratio is 1.87.
To WGFP belongs ≤ 0.25; to HKEM, ≤ 0.25; to ESDT, ≤ 0.25.
To QSHP belongs ≤ 0.25; to QYMG, ≤ 0.25; to KSDY, ≤ 0.25.
QENM: the enrichment ratio is ≤ 0.25.
To QSDY belongs 14.5.
To KSNM belongs ≤ 0.25; to QYWG, 16.3; to QSTD, ≤ 0.25.
To QSNM belongs 13.1; to QYWI, ≤ 0.25; to QSWY, 7.32.
As for QSHQ, the enrichment ratio was found to be 22.4.
To HQNG belongs ≤ 0.25; to FDDI, ≤ 0.25.
To SMYF belongs ≤ 0.25.
YYYI: the enrichment ratio is ≤ 0.25.
For FAGN the value was ≤ 0.25.
To ICGK belongs ≤ 0.25; to IRTW, ≤ 0.25.
For QVHC the value was ≤ 0.25; for QSDM, 13.7; for QLHC, 21.3.
As for QRHC, the enrichment ratio was ≤ 0.25.
For the variant QPDM, the enrichment ratio was ≤ 0.25.
To KSDM belongs ≤ 0.25; to QPWD, ≤ 0.25.
As for QSWD, the enrichment ratio is 22.4.
For the variant FFDM, the enrichment ratio was ≤ 0.25.
For QGGM the value was 4.35; for QRWD, ≤ 0.25; for QGDM, 27.5.
For WGMH the value was ≤ 0.25; for ANRC, ≤ 0.25; for KGAG, ≤ 0.25.
As to TIPQ, the enrichment ratio was ≤ 0.25.
Regarding PTHR, the enrichment ratio is ≤ 0.25.
To TEAL belongs 14.7; to QRAL, ≤ 0.25.
On to MEAL, for which the enrichment ratio came out at 8.16.
For TAAL the value was 11.4; for RGAL, 0.701; for TGAL, 15.9.
For NGAL the value was ≤ 0.25; for KAAL, 1.81; for GGAL, 4.27.
Take NEAL: the enrichment ratio is ≤ 0.25.
On to MGAL, for which the enrichment ratio is 15.5.
For NAAL the value was ≤ 0.25.
